Results published in PubChem BioAssay.
Calls of active or inactive are those of the source.

Assays:
[1] = small molecules captured by biotinylated probe aFSTL3 – biochemical, small-molecule microarray, fluorescence 635/667, stem cell growth factor project, primary screen (AID 1064); conditions: higher = more signal;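 also: measures binding of the biotinylated anti-FSTL3 antibody to printed compounds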
[2] = binders from COS7 lysate, DM2A8 probe, primary screen, torsin A project, cell lysate, small-molecule microarray, fluorescence 635/667 (AID 1065); conditions: higher = more signal, COS7 lysate expressing mutant human TOR1A
[3] = small molecules captured by biotinylated probe aFGF2 – biochemical, small-molecule microarray, fluorescence 635/667, stem cell growth factor project, primary screen (AID 1067); conditions: higher = more signal;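 also: measures binding of biotinylated aFGF2 protein to printed compounds on slides; z-score merges feature fluorescence and signal-to-noise across triplicate slides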
[4] = small molecules captured by biotinylated probe aFGF10 – biochemical, small-molecule microarray, fluorescence 635/667, stem cell growth factor project, primary screen (AID 1071); conditions: higher = more signal;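 also: score merges 667 nm spot intensity and signal to noise from triplicate slides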
[5] = biological target: Neurogenic locus notch homolog protein 2 (Homo sapiens) (UniProt Q04721); experiment: small molecules binding Notch2 protein – biochemical, small-molecule microarray, 635 nm fluorescence, stem cell growth factors, primary screen (AID 1073); conditions: higher = more signal
[6] = biological target: Pro-neuregulin-1, membrane-bound isoform (Homo sapiens) (UniProt Q02297); experiment: small molecules binding neuregulin-1 protein – biochemical, small-molecule microarray, fluorescence 635/667, psychiatric disease protein project, primary screen (AID 1075); conditions: NRG1 binding, 635 nm fluorescence, higher = more signal;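 also: score combines 667 nm spot fluorescence with signal to noise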
Sequence of Pro-neuregulin-1, membrane-bound isoform (Homo sapiens) (Q02297 whole entry, looked up, the tested form may be a part, canonical isoform): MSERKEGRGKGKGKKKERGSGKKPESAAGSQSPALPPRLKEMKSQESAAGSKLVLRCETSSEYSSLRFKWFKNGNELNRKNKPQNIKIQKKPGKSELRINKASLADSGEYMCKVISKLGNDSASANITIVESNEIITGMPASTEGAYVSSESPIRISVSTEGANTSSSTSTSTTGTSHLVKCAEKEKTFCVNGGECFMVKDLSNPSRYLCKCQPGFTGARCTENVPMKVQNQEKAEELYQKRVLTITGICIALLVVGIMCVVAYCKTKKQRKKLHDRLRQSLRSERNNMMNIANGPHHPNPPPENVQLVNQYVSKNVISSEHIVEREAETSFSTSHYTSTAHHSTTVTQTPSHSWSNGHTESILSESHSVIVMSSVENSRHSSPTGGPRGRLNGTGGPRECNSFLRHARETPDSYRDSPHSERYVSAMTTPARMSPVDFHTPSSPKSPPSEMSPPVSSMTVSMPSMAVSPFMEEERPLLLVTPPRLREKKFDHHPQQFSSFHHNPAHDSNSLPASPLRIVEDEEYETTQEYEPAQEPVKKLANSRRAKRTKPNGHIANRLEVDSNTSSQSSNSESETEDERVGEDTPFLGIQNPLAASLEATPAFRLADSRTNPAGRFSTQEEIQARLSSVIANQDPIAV

[7] = system: Neuregulin-1 EGF-like domain; experiment: small molecules binding NRG1 EGF domain – biochemical, small-molecule microarray, 635 nm fluorescence, primary screen (AID 1081); conditions: higher = more signal;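 also: binding of the protein to compounds printed on small-molecule microarray slides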
[8] = FRG1 expression reporter modulators in myotubes – cell-based, C2C12 myotubes, firefly/Renilla luciferase, luminescence, FRG1 inhibition for FSHD, primary screen (AID 1084); conditions: FRG1 promoter luciferase, higher = more signal, called active from +8 up or from −8 down
[9] = small molecules captured by biotinylated probe aFST – biochemical, small-molecule microarray, fluorescence 635/667, stem cell growth factor project, primary screen (AID 1086); conditions: higher = more signal;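 also: score merges 667 nm fluorescence with signal-to-noise of each printed compound spot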
[10] = binders of probe aHhip on microarray, primary screen, stem cell growth factor project, biochemical, small-molecule microarray, fluorescence 635/667 (AID 1087); conditions: higher = more signal;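 also: score merges spot fluorescence at 667nm with spot signal to noise ratio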
[11] = system: PRMT1 (protein arginine N-methyltransferase 1); experiment: small molecules binding arginine methyltransferase PRMT1 – biochemical, small-molecule microarray, 635 nm fluorescence, primary screen (AID 1088); conditions: higher = more signal;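 also: binding of Prmt1 protein to compounds spotted on small-molecule microarray slides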
[12] = growth effects on S. cerevisiae YJM789 – YJM789 clinical isolate, OD600, 24 h, basal, primary screen (AID 1089); conditions: higher = more signal, called active from +8 up or from −8 down;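 also: growth of clinical yeast isolate S. cerevisiae YJM 789 seeded 1000 cells per well; test concentration not given here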
[13] = S. pombe growth modifiers, basal conditions – strain 972, OD600, 24 h, no modulator, primary screen (AID 1090);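 also: basal condition with compound alone and no growth modifier present; test concentration not given here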; conditions: S. pombe 972 growth, higher = more signal, called active from +8 up or from −8 down
[14] = budding yeast growth modifiers under rapamycin – strain BY4716, OD600, 96 h, primary screen (AID 1091); also: test concentration not given here; conditions: S. cerevisiae BY4716 + rapamycin, higher = more signal, called active from +8 up or from −8 down
[15] = biological target: Torsin-1A-interacting protein 2 (Homo sapiens) (UniProt Q8NFQ8); experiment: small molecules binding lysate-expressed LULL1 – cell lysate, human LULL1 lysate, 635/667 nm fluorescence, primary screen (AID 1092); conditions: small-molecule microarray, hLULL1 lysate binding, 635 nm fluorescence; higher = more signal;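 also: probe is lysate of COS7 cells overexpressing human LULL1; score merges per-feature 667 nm fluorescence with signal-to-noise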
Sequence of Torsin-1A-interacting protein 2 (Homo sapiens) (Q8NFQ8 whole entry, looked up): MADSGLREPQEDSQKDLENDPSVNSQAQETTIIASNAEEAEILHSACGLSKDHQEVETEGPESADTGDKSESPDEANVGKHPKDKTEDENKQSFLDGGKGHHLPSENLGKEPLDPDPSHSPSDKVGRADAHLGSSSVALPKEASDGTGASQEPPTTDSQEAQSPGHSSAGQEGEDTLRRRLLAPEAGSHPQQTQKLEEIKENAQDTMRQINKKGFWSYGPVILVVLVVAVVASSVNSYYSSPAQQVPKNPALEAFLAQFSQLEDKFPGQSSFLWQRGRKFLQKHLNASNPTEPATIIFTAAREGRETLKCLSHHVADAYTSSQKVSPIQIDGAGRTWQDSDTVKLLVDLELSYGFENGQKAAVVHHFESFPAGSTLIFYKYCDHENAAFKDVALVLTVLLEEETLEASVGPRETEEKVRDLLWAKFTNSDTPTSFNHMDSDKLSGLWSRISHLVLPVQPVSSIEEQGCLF

[16] = optical density change of DRC41 E. coli – strain DRC41, OD650, 24 h, E. coli filamentation project, primary screen (AID 1093);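 also: MC1000 strain lacking acrAB efflux and sulA so SOS filamentation is blocked; test concentration not given here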; conditions: E. coli DRC41 growth, higher = more signal, called active from +8 up or from −8 down
[17] = probe aLefty2 binding to arrayed compounds – biochemical, biotinylated probe, 635/667 nm fluorescence, primary screen (AID 1094); conditions: small-molecule microarray, higher = more signal;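 also: score merges spot fluorescence near 667 nm with spot signal-to-noise ratio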
[18] = system: Noggin (protein binding on small-molecule microarray); experiment: small molecules binding Noggin protein – biochemical, 635/667 nm fluorescence, primary screen (AID 1095); conditions: 635 nm fluorescence, higher = more signal;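 also: score merges 667 nm feature fluorescence with signal to noise over triplicate slides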
[19] = biological target: Neurogenic locus notch homolog protein 3 (Homo sapiens) (UniProt Q9UM47); experiment: small molecules binding NOTCH3 protein – biochemical, 635/667 nm fluorescence, primary screen (AID 1096); conditions: small-molecule microarray, 635 nm fluorescence, higher = more signal
Sequence of Neurogenic locus notch homolog protein 3 (Homo sapiens) (Q9UM47 whole entry, looked up): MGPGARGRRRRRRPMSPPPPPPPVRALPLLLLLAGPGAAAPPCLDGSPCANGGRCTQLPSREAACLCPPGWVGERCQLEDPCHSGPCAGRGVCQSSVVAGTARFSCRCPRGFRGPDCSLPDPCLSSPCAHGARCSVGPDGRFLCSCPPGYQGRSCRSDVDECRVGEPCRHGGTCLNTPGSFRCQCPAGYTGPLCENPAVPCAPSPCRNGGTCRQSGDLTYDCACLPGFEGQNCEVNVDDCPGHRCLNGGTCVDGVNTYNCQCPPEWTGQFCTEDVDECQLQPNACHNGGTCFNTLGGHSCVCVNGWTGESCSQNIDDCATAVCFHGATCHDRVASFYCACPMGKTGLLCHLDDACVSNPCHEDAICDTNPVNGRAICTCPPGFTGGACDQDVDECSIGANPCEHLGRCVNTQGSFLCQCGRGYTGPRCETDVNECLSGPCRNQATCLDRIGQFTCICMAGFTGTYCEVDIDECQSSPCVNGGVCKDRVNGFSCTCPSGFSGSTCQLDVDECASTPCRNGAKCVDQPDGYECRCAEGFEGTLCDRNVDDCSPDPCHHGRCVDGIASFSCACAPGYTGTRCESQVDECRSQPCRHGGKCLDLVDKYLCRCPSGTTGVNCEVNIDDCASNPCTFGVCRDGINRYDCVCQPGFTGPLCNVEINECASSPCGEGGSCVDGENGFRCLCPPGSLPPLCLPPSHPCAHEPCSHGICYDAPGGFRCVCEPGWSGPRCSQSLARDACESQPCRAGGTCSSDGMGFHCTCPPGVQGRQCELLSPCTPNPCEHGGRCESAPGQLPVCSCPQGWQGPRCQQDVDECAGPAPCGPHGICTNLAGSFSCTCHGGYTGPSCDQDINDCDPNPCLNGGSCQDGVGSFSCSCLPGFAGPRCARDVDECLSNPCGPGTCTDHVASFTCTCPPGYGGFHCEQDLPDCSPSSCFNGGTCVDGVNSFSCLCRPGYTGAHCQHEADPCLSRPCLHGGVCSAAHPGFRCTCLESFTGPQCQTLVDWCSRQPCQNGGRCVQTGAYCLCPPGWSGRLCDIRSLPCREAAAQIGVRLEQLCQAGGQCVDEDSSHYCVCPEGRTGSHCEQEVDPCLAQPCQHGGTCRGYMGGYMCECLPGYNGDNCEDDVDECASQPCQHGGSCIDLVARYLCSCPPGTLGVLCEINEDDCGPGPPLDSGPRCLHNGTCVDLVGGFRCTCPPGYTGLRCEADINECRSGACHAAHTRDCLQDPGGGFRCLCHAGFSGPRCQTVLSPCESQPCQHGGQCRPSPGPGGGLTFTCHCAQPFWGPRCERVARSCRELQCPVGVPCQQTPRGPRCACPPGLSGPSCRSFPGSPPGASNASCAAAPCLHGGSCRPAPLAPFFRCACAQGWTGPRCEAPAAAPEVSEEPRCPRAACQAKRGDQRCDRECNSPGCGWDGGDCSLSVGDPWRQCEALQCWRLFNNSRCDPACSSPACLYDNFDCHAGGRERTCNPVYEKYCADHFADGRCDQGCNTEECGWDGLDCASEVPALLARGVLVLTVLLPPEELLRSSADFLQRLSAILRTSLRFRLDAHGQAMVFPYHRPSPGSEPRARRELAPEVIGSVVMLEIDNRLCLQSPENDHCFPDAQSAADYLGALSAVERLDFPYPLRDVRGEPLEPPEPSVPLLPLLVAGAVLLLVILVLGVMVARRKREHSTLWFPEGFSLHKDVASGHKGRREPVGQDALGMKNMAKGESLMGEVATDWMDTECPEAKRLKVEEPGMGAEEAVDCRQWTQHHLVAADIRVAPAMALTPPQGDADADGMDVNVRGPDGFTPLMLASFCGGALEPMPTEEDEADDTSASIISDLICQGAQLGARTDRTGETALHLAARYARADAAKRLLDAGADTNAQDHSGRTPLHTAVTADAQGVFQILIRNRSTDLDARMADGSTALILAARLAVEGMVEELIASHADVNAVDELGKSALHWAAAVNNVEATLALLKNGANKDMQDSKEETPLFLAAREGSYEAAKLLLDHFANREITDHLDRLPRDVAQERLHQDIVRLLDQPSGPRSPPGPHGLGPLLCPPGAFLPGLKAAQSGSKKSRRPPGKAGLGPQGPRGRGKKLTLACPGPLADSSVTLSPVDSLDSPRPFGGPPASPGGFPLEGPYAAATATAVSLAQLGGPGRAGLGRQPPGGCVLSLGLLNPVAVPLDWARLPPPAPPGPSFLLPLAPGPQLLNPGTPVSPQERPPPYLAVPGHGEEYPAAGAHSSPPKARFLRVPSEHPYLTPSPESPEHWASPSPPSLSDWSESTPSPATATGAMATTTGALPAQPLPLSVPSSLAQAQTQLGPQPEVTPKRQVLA

[20] = probe aEGFR binding to arrayed compounds – biochemical, biotinylated probe, 635/667 nm fluorescence, primary screen (AID 1097); conditions: small-molecule microarray, higher = more signal;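 also: probe is a biotinylated anti-EGFR antibody binding compounds printed on slides; score combines fluorescence near 667 nm and signal to noise of each spot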

Row | SMILES | composite z-score [1] | composite z-score [2] | composite z-score [3] | composite z-score [4] | composite z-score [5] | composite z-score [6] | composite z-score [7] | z-score [8] | composite z-score [9] | composite z-score [10] | composite z-score [11] | z-score [12] | z-score [13] | z-score [14] | composite z-score [15] | z-score [16] | composite z-score [17] | composite z-score [18] | composite z-score [19] | composite z-score [20]
1 | C=CCOC(=O)[C@@H]1[C@H]2C(=O)O[C@H](c3ccccc3)[C@H](c3ccccc3)N2[C@H](c2ccc(OCCOC(=O)[C@H]3C[C@H]4C(=O)N[C@@H](CCCC[N+](C)(C)C)C(=O)N4[C@H]3c3cccc(OCCO)c3)cc2)[C@@]12C(=O)Nc1ccc(I)cc12 | -0.542 | 0.391 | -0.0824 | 0.651 | 0.827 | -0.306 | 1.17 | 0.179 (inactive) | 0.166 | 0.154 | 1.59 | 0.904 (inactive) | 1.04 (inactive) | 4.48 (inactive) | 2.34 | 0.254 (inactive) | 0.0631 | 1.45 | 1.13 | 0.0527
2 | COc1ccc(C(=O)Nc2cccc(CN3C(=O)[C@@]4(O[C@@H](CCn5cc([C@H](O)c6ccccc6)nn5)[C@H]([Si](C)(C)c5ccc(OC)cc5)[C@H]4C)c4ccccc43)c2)cc1 | 0.395 | -0.559 | -0.123 | 0.335 | 0.336 | 0.838 | 1.14 | -1.47 (inactive) | 0.179 | 0.0373 | 0.677 | -0.384 (inactive) | -1.17 (inactive) | 0.0585 (inactive) | 1.11 | -0.594 (inactive) | 0.0123 | 1.58 | 0.806 | -0.0947
3 | COc1ccc([Si](C)(C)[C@@H]2[C@@H](CCO)O[C@]3(C(=O)N(Cc4cccc(N(C=O)c5ccccc5)c4)c4ccccc43)[C@H]2C)cc1 | 0.318 | 0.526 | -0.0784 | -0.126 | 0.199 | 0.835 | 0.787 | -0.198 (inactive) | 0.316 | 0.0524 | 1.12 | 1.35 (inactive) | 0.946 (inactive) | 9.98 (active) | 0.745 | 1.03 (inactive) | -0.0719 | 0.145 | 0.258 | -0.201
4 | [N-]=[N+]=NCc1ccccc1C[C@]1(C(=O)NCCN2CCOCC2)N=C(c2ccc(OCCCO)cc2)O[C@H]1c1ccccc1CN=[N+]=[N-] | -0.199 | -0.671 | 0.0011 | 1.12 | 1.03 | 1.11 | 1.2 | -0.0883 (inactive) | 1.26 | 0.0139 | 1.53 | -2.57 (inactive) | -0.847 (inactive) | -0.802 (inactive) | -3.05 | 1.2 (inactive) | 0.111 | 1.16 | 1.08 | 0.0278
5 | O=C(CS)NCCCCCCNC(=O)[C@H]1C[C@H]2C(=O)N3CCC[C@H]3C(=O)N2[C@H]1c1ccc(O)cc1 | 0.112 | -0.0248 | -0.0759 | -0.15 | -0.183 | 0.883 | 1.31 | 1.04 (inactive) | 0.416 | 0.0749 | 1.42 | -0.637 (inactive) | 0.0932 (inactive) | 0.369 (inactive) | 2.22 | -0.506 (inactive) | -0.0845 | 1.21 | 0.905 | -0.208
6 | C=CCN1C(=O)[C@@]2(O[C@@H](CCO)[C@H]([Si](C)(C)c3ccc(OC)cc3)[C@H]2C)c2cc(NC(C)=O)ccc21 | -0.412 | 0.299 | -0.0887 | 1.19 | 1.07 | 0.864 | 1.2 | -0.174 (inactive) | 0.55 | 0.294 | 1.15 | 0.0173 (inactive) | -1.67 (inactive) | -0.741 (inactive) | 1.96 | -0.203 (inactive) | -0.0231 | 1.23 | 0.725 | 0.118
7 | CN(C)CCCC[C@@H]1NC(=O)[C@@H]2C[C@H](C(=O)NCc3ccc(F)cc3)[C@H](c3cccc(OCCO)c3)N2C1=O | -0.173 | -0.114 | -0.0707 | 0.738 | -0.252 | 0.617 | 1.02 | 1.36 (inactive) | 0.202 | -0.41 | 1.55 | -0.65 (inactive) | -1.41 (inactive) | -0.663 (inactive) | 2.96 | -0.0129 (inactive) | 0.823 | 1.97 | 1.11 | -0.0953
8 | Cc1ccc(N2C(=O)c3ccccc3[C@@H](C(=O)NCC(C)C)[C@@H]2c2ccc(CO)cc2)nc1 | 0.341 | -0.751 | -0.161 | -0.494 | -1.07 | -0.265 | 0.346 | -0.788 (inactive) | -0.473 | -0.0645 | 0.137 | 0.229 (inactive) | 0.0994 (inactive) | -0.456 (inactive) | 2.32 | 0.409 (inactive) | -0.186 | -0.479 | -1.03 | -0.298
9 | C=CCOC(=O)[C@@H]1[C@H]2C(=O)O[C@H](c3ccccc3)[C@H](c3ccccc3)N2[C@H](c2ccc(OCCOC(=O)[C@H]3C[C@H]4C(=O)N[C@@H](Cc5ccccc5)C(=O)N4[C@H]3c3ccc(O)cc3)cc2)[C@@]12C(=O)Nc1ccc(I)cc12 | -0.248 | 1.33 | -0.0939 | 0.459 | 1.11 | 0.846 | 1.3 | 1.16 (inactive) | 0.248 | -0.0994 | 1.54 | 2.61 (inactive) | -1.76 (inactive) | 0.88 (inactive) | 1.83 | -1.96 (inactive) | -0.0879 | 0.906 | 1.09 | 0.128
10 | O=C1OCC=C[C@H]2OC34C=CCN(c5ccc(Cl)cc5)C(=O)[C@H]3N(CCCO)C(=O)[C@@H]4[C@@H]12 (stereo not given in full) | 0.768 | -0.38 | -0.0847 | -0.573 | -1.6 | 0.3 | 1.41 | -0.0992 (inactive) | -0.415 | -0.277 | 0.631 | 0.0783 (inactive) | -0.252 (inactive) | 0.0814 (inactive) | 2.56 | 1.3 (inactive) | -0.0783 | -0.996 | -0.478 | -0.28
